# Measurements published in the OligoGym collection.
# Target: CHCHD8
# Test: pooled miR-30 sensor sort-seq; sequence = guide strand
# Settings: shRNA
# Further: reference of the scale not given here.
row,Sequence,sensor-assay potency score (higher = more potent)
1,TCGTCTTTCTTCACCCGTTGGG,-0.227
2,TTCTTCACCCGTTGGGTCCAGG,-0.933
3,TTGCCGCCAGTCCTGGTGCTGG,-1.88
4,TCTTCCTCTATAATCTTGCTGG,-0.27
5,TCATCGTCTTTCTTCACCCGTT,-0.24
6,ATCGTCTTTCTTCACCCGTTGG,-0.879
7,TCATGCAATCCTTGAACGCCTG,-0.766
8,TTGCCTCCTCTGCAGCTCCTCT,-1.69
9,TTGTTCTTGCCTCCTCTGCAGC,-1.04
10,TTCCTCTATAATCTTGCTGGGT,-1.07
11,TATGACAGCTGTTTGTGCCAGT,0.271

# Target: CHD2
# Test: as above
# Settings: shRNA
row,Sequence,sensor-assay potency score (higher = more potent)
1,TTCTTCTTGAGACCTTTTCTTA,-0.844
2,TATTACTCTTTCTACTATCTGA,0.18
3,TTCAACAAGTAATCCGCTCGGG,0.35
4,TTTAAAGCTACAAATCGTGGTC,0.518
5,TTGATTGTTGGACCTCTCCTTT,-0.473
6,TAAGCCTTGATGAACCTTCGGA,0.0623
7,TTGTTTTCCAGGATCGTCCGGC,-0.196
8,TGCATTGCTGACACACAGCTGT,-0.311
9,TAGCACCTTATGAAGACTCTGG,-0.21
10,TCAACAAGTAATCCGCTCGGGT,-0.663
11,TTTCATTGGACTTTTTTCCAAG,-0.762
12,TTCCTTAATATTAAATCGCGAT,-0.656
13,TTTCTTATGAGCCATCTTGTAT,-1.08
14,TAAACTGTGATAGAAGTTCATC,-0.983
15,TTTTGCACCAGGAATGAGCTAG,0.429
16,TTATCTGTGTGGAAAGAGCGGT,-0.167
17,TGACACTTCATTCTCTCTCGTT,-0.0754
18,TTCTTCACATCAGCTATCCGTT,-0.528
19,TTGCACTTGTTGACACTTCATT,-0.8
20,TTTATCTGTCTCCACCGGCAGA,-1.04
21,TTCTTCTAGCTCCTTCTGCCGC,-0.813
22,TTATAAGCCTTGATGAACCTTC,0.197
23,ATAAATTTCTTCTAGCTCCTTC,1.15

# Target: CHEK1
# Test: as above
# Settings: shRNA
row,Sequence,sensor-assay potency score (higher = more potent)
1,TAAAGAATCGTGTCATTCTTTT,-0.659
2,TTTATTGATACAGATCTCTTTC,0.115
3,TTTTCTTCCATTGATAGCCCAA,-0.419
4,TTGTCTGCATCCAATTTGGTAA,-1.02
5,TAGCAGCACTATATTCACCAGG,-0.884
6,TATTTTATCATCCATTTCTAAC,-1.06
